Results reported in PubChem BioAssay (Tox21).
Inconclusive results are not listed. Active and inactive are the calls of the source. The call rests on the fitted dose curve; in most records, active means well fitted curve in the direction sought with a large enough effect in the repeat runs; inconclusive means weak or mixed curves; inactive means no such curve, though single readings can be large; an effect the other way counts as inactive or inconclusive.

Columns and labels:
[1] = qHTS RealTime-Glo MT Cell Viability Assay in HepG2 cells - 8 hour (AID 1224873); further: nearly all actives have a fitted effect of over 55% in size
Outline: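 Real-time viability: cells seeded at 600 per well together with NanoLuc and cell-permeant prosubstrate, compounds added after 5 h incubation. Luminescence tracked at 0, 8, 16, 24, 32 and 40 h of exposure.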

[2] = qHTS RealTime-Glo MT Cell Viability Assay in HEK293 cells - 40 hour (AID 1224874); settings: RealTime-Glo luminescence; max response: hits give low values; further: nearly all actives have a fitted effect of over 50% in size; further: potency means the concentration at half of the fitted maximal effect
Outline: (§1)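 Luminescence readout at each listed time point; HEK293, 600 cells/well, RealTime-Glo MT reagent added with cells; compounds pinned (23 nL in DMSO) after 5 h at 37 C; continuous culture at 37 C.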

[3] = qHTS RealTime-Glo MT Cell Viability Assay in HepG2 cells - 32 hour (AID 1224877); further: nearly all actives have a fitted effect of over 55% in size; further: potency means the concentration at half of the fitted maximal effect
Outline: (§2)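 Tox21 10K library screened in qHTS format on HepG2 cells carrying RealTime-Glo reagents. Compounds were added after a 5 h preincubation, and the luminescent signal from continuous culture was measured repeatedly during 40 h treatment.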

[4] = qHTS RealTime-Glo MT Cell Viability Assay in HEK293 cells - 0 hour (AID 1224880); further: top concentration of the series differs between compounds; nearly all actives have a fitted effect of over 45% in size
Outline: as §1

[5] = A CellTox Green Cytotoxicity Assay to monitor cytotoxicity in HepG2 cells - 0 hour (AID 1224882); further: nearly all actives have a fitted effect of over 35% in size
Outline: (§3)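 HepG2, 600 cells/well premixed w/ CellTox Green; 5 h settle, 37 C/5% CO2; pintool cpd add (DMSO); 37 C, 40 h; fluorescence read at 0, 8, 16, 24, 32, 40 h.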

[6] = A CellTox Green Cytotoxicity Assay to monitor cytotoxicity in HEK293 cells - 8 hour (AID 1224884); further: nearly all actives have a fitted effect of over 35% in size
Outline: (§4)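 Read-out: fluorescence of a cell-impermeant cyanine dye staining DNA of dead cells, proportional to cytotoxicity. HEK293, 600 cells/well with reagent, compound (23 nL DMSO) added after 5 h; reads at 0, 8, 16, 24, 32, 40 h.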

[7] = qHTS RealTime-Glo MT Cell Viability Assay in HepG2 cells - 16 hour (AID 1224885); further: nearly all actives have a fitted effect of over 50% in size
Outline: as §2

[8] = qHTS RealTime-Glo MT Cell Viability Assay in HEK293 cells - 24 hour (AID 1224886); further: nearly all actives have a fitted effect of over 50% in size; further: potency means the concentration at half of the fitted maximal effect
Outline: (§5)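 Luminescence generated by NanoLuc from substrate produced by living HEK293 cells served as the viability signal. Each value reflects the reading at its stated time point during continuous 40 h compound exposure at 37 C.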

[9] = A CellTox Green Cytotoxicity Assay to monitor cytotoxicity in HEK293 cells - 16 hour (AID 1224888); further: nearly all actives have a fitted effect of over 35% in size
Outline: as §4

[10] = qHTS RealTime-Glo MT Cell Viability Assay in HepG2 cells - 0 hour (AID 1224889); further: nearly all actives have a fitted effect of over 50% in size; further: potency means the concentration at half of the fitted maximal effect
Outline: as §2

[11] = A CellTox Green Cytotoxicity Assay to monitor cytotoxicity in HepG2 cells - 8 hour (AID 1224890); further: nearly all actives have a fitted effect of over 45% in size
Outline: as §3

[12] = A CellTox Green Cytotoxicity Assay to monitor cytotoxicity in HEK293 cells - 40 hour (AID 1224871); further: nearly all actives have a fitted effect of over 45% in size
Outline: as §4

[13] = A CellTox Green Cytotoxicity Assay to monitor cytotoxicity in HEK293 cells - 24 hour (AID 1224875); further: series mostly up to about 77 µM; nearly all actives have a fitted effect of over 45% in size
Outline: as §4

[14] = A CellTox Green Cytotoxicity Assay to monitor cytotoxicity in HepG2 cells - 16 hour (AID 1224876); further: nearly all actives have a fitted effect of over 45% in size
Outline: as §3

[15] = A CellTox Green Cytotoxicity Assay to monitor cytotoxicity in HepG2 cells - 24 hour (AID 1224878); further: nearly all actives have a fitted effect of over 45% in size
Outline: as §3

[16] = A CellTox Green Cytotoxicity Assay to monitor cytotoxicity in HepG2 cells - 40 hour (AID 1224879); further: nearly all actives have a fitted effect of over 40% in size
Outline: as §3

[17] = A CellTox Green Cytotoxicity Assay to monitor cytotoxicity in HEK293 cells - 32 hour (AID 1224881); further: nearly all actives have a fitted effect of over 40% in size
Outline: as §4

[18] = A CellTox Green Cytotoxicity Assay to monitor cytotoxicity in HepG2 cells - 32 hour (AID 1224883); further: nearly all actives have a fitted effect of over 50% in size
Outline: as §3

[19] = qHTS RealTime-Glo MT Cell Viability Assay in HEK293 cells - 8 hour (AID 1224887); further: nearly all actives have a fitted effect of over 50% in size; further: potency means the concentration at half of the fitted maximal effect
Outline: as §1

[20] = qHTS RealTime-Glo MT Cell Viability Assay in HEK293 cells - 16 hour (AID 1224872)
Outline: as §5
On the % scale 0 is the no-effect control and ±100 the full control effect.

CC(C)c1cccc(C(C)C)c1N
inactive: outcome [1] | max response [2] -0.332% | Potency [3] | outcome [4] | Potency [5] | Potency [6] | outcome [7] | Potency [8] | Potency [9] | Potency [10] | Potency [11]

CCCCCCCCCCCCI
inactive: Potency [12] | outcome [1] | max response [2] -9.8% | Potency [13] | Potency [14] | Potency [15] | Potency [16] | outcome [4] | Potency [17] | Potency [5] | Potency [18] | outcome [7] | Potency [8] | Potency [19] | Potency [10] | Potency [11]
active: Potency [3] 24.7 µM

NC(=O)Nc1nc2ccccc2[nH]1
inactive: Potency [20] | outcome [1] | max response [2] -25.5% | Potency [14] | Potency [16] | outcome [4] | Potency [5] | Potency [18] | Potency [6] | outcome [7] | Potency [8] | Potency [10] | Potency [11]

CCN1CCN(c2cc3c(cc2F)c(=O)c(C(=O)O)cn3C2CC2)CC1
inactive: Potency [12] | outcome [1] | max response [2] -0.866% | Potency [13] | Potency [14] | Potency [15] | Potency [16] | outcome [4] | Potency [17] | Potency [5] | Potency [18] | outcome [7] | Potency [8] | Potency [19] | Potency [9] | Potency [10]

O=C(O)c1ccccc1S
inactive: Potency [20] | outcome [1] | max response [2] -0.793% | Potency [14] | Potency [3] | Potency [16] | outcome [4] | Potency [5] | Potency [18] | outcome [7] | Potency [8] | Potency [19] | Potency [9] | Potency [10]

CC1(C)SC(C)(C)SC(C)(C)S1
inactive: Potency [12] | outcome [1] | Potency [3] | outcome [4] | Potency [17] | Potency [5] | outcome [7] | Potency [19] | Potency [9] | Potency [10]

O=C(O)C1CCC1
inactive: Potency [12] | outcome [1] | max response [2] -0.0608% | Potency [13] | Potency [14] | Potency [15] | Potency [16] | outcome [4] | Potency [17] | Potency [5] | Potency [18] | Potency [6] | outcome [7] | Potency [19] | Potency [9] | Potency [10] | Potency [11]

CSc1nc(NC2CC2)nc(NC(C)(C)C)n1
inactive: Potency [12] | outcome [1] | Potency [13] | Potency [14] | Potency [3] | Potency [15] | Potency [16] | outcome [4] | Potency [17] | Potency [5] | Potency [6] | outcome [7] | Potency [9] | Potency [10] | Potency [11]
active: Potency [2] 24.5 µM | Potency [8] 21.9 µM | Potency [19] 19.5 µM

CC12CCC(CC1=O)C2(C)C (stereo not given)
inactive: Potency [12] | max response [2] -2.19% | Potency [13] | Potency [14] | Potency [3] | Potency [15] | Potency [16] | outcome [4] | Potency [17] | Potency [5] | Potency [18] | Potency [6] | outcome [7] | Potency [8] | Potency [19] | Potency [9] | Potency [10] | Potency [11]

C/C=C1\C(=O)C[C@H]2[C@@H]3CCC4=CC(=O)CC[C@]4(C)[C@H]3CC[C@]12C
active: Potency [2] 21.4 µM | Potency [10] 7.61 µM
inactive: outcome [1] | Potency [13] | Potency [14] | Potency [15] | Potency [16] | Potency [5] | Potency [18] | Potency [6] | outcome [7] | Potency [9]

CCN(CC)S(=O)(=O)c1ccc(C(=O)O)cc1
inactive: outcome [1] | Potency [14] | Potency [3] | Potency [15] | Potency [16] | Potency [5] | Potency [18] | outcome [7] | Potency [10] | Potency [11]

C=CC(=O)OCCCCCC
inactive: Potency [12] | outcome [1] | max response [2] -6.6% | Potency [13] | Potency [14] | Potency [15] | Potency [16] | outcome [4] | Potency [17] | Potency [5] | Potency [18] | Potency [6] | outcome [7] | Potency [19] | Potency [9] | Potency [10] | Potency [11]

CCCCCOC(=O)Nc1nc(=O)n([C@@H]2O[C@H](C)[C@@H](O)[C@H]2O)cc1F
inactive: Potency [12] | outcome [1] | max response [2] 7% | Potency [13] | Potency [14] | Potency [3] | Potency [15] | Potency [16] | outcome [4] | Potency [17] | Potency [5] | outcome [7] | Potency [8] | Potency [19] | Potency [9] | Potency [10] | Potency [11]
